Among all 3,200 compounds or so, about 300 (9.4%) showed activity. Shown is part of a subset that was picked to be rich in actives. Unmarked numbers belong to inactive results.
System: A673/TR/shEF
Assay: cell viability (LOESS-normalised, relative to median of negative controls) (log2 ratio); higher = more viable cells (less compound effect), active = hit call of the paper (over 3 MAD below the median)
Details: treatment time: 72 h
In short: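 Viability of A673/TR/shEF Ewing sarcoma cells was determined by CellTiter-Glo luminescence. The cells, at 1,500 per well in 384-well plates, were grown with or without doxycycline from 24 h before compound addition to switch on EWS-FLI1 shRNA knockdown, then exposed for three days to library compounds at two or more concentrations or to DMSO controls. Signals were LOESS-corrected plate by plate, normalised to the negative-control median and log2-transformed.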

[1] = 0.25 µM, library screen: screen1, EWS-FLI1 expression: high (no doxycycline)
[2] = 0.25 µM, library screen: screen1, EWS-FLI1 expression: low (doxycycline-induced shRNA knockdown)
[3] = 2.5 µM, library screen: screen1, EWS-FLI1 expression: high (no doxycycline)
[4] = 2.5 µM, library screen: screen1, EWS-FLI1 expression: low (doxycycline-induced shRNA knockdown)

Structure (SMILES)	cell viability (log2) (0.25 µM, library screen: screen2, EWS-FLI1 expression: high (no doxycycline))	cell viability (log2) (0.25 µM, library screen: screen2, EWS-FLI1 expression: low (doxycycline-induced shRNA knockdown))	cell viability (log2) (2.5 µM, library screen: screen2, EWS-FLI1 expression: high (no doxycycline))	cell viability (log2) (2.5 µM, library screen: screen2, EWS-FLI1 expression: low (doxycycline-induced shRNA knockdown))	cell viability (log2) [1]	cell viability (log2) [2]	cell viability (log2) [3]	cell viability (log2) [4]
COc1ccc(-c2c(OC)c3c(OC)c4c(cc3oc2=O)OC(C)(C)C=C4)cc1					0.0786	0.00334	0.211	0.00828
Cc1cc(Nc2ccc(O)cc2)n2c(nc3ccccc32)c1C#N					0.079	0.0759	0.0987	0.0687
CC(C)=CCc1c(O)c(C(=O)CC(C)C)c2oc(=O)cc(-c3ccccc3)c2c1O					0.0516	0.00347	0.107	0.0124
COc1cc2c(cc1OC)[C@@H]1C(=O)c3c(O)cc4c(c3O[C@@H]1CO2)C=CC(C)(C)O4					-0.205 (active)	-0.261 (active)	-0.213 (active)	-0.138
Cc1cc(O)c(C)c2c1C(=O)Oc1c(C)c(O)c(C(=O)O)c(C)c1O2					0.09	0.103	0.0454	0.145
CCOC(=O)c1oc2c(OC)c(O)cc(O)c2c(=O)c1-c1cc(OC)c(OC)c(OC)c1					0.036	0.0305	-0.00359	-0.108
CN1CCN(c2nc3ccccn3c(=O)c2/C=C2\SC(=S)N(CC3CCCO3)C2=O)CC1 (stereo unspecified)					0.134	0.0801	0.0647	0.048
COc1ccc(CN2CCN(Cc3ccc([N+](=O)[O-])cc3)CC2)cc1OC					0.0472	0.118	0.097	0.0942
NC(=O)NC(=O)Cc1ccccc1					0.103	0.215	0.184	0.139
CSc1nc(N)c2ncn(C3OC(COP(=O)(O)OP(=O)(O)O)C(O)C3O)c2n1 (stereo unspecified)	0.0889	0.0973	0.157	0.0918				
CCCCCCCCCCCCCCCCCC(=O)OC[C@H](COP(=O)(O)OCC(O)COP(=O)(O)OC[C@@H](COC(=O)CCCCCCCCCCCCCCCCC)OC(=O)CCCCCCCCCCCCCCCCC)OC(=O)CCCCCCCCCCCCCCCCC (stereo partly specified)					0.0223	0.0715	0.128	0.138
COCCOC(=O)C1=C(C)NC2=C(C(=O)CCC2)C1c1ccc(C)s1 (stereo unspecified)					-0.0698	0.0631	0.0308	0.207
COC(=O)C1=C(C)N=C2SCCC(=O)N2C1c1ccc(OC)cc1 (stereo unspecified)					0.0178	0.0759	0.0162	0.0699
COc1cc2c(cc1OC)[C@@H]1C(=O)c3ccc4c(c3O[C@@H]1CO2)C=CC(C)(C)O4					-0.591 (active)	-0.253 (active)	-2.11 (active)	-0.84 (active)
CC(C)(O)[C@H]1CC[C@]2(C)[C@H]3CC[C@@H]4[C@@]5(C)CCCC(C)(C)[C@@H]5[C@@H](O)C[C@@]4(C)[C@]3(C)CC[C@@H]12					0.0136	0.0775	0.0306	0.112
CC(=O)O[C@H]1C[C@@H](OC(C)=O)C(C)(C)C2C[C@@H](OC(C)=O)[C@@]3(C)C4=CC(=O)O[C@@H](c5ccoc5)[C@]4(C)CCC3[C@]21C (stereo partly specified)					0.0506	0.0595	-0.853 (active)	-0.345 (active)
Cc1c(O)c(C(=O)CC(C)C)c2oc3c(C(=O)CC(C)C)c(O)c(C)c(O)c3c2c1O					0.0407	0.0843	0.0935	0.0892
COc1cc(C(=O)N2CCOCC2)c([N+](=O)[O-])cc1OC					0.0993	0.0316	0.0928	-0.0159
COc1cc2c(cc1OC)[C@@H]1C(=O)c3c(cc4c(c3O)C=CC(C)(C)O4)O[C@@H]1CO2					-0.0181	-0.000972	-0.392 (active)	-0.0174
